Screening results: PubChem BioAssay, National Center for Advancing Translational Sciences (NCATS)
A selection: hits, their analogues and other compounds. The true share with any hit is near 10%.
BAZ2B block: blocks human BAZ2B. Q9UIF8. AlphaScreen BAZ2B-H3K14Ac peptide displacement. Potency, µM (series often up to 114 µM), without a hit: top-dose activity change, negative = inhibition, most hits filed as inhibitors. 4.4% of 360,000 active. AID 504333; further: potency means the concentration at half of the fitted maximal effect; on the % scale 0 is the no-effect control and ±100 the full control effect; nearly all actives have a fitted effect of over 60% in size
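AlphaScreen luminescence quantifies BAZ2B engagement of H3K14Ac peptide; the protein and biotinylated peptide are both at 50 nM final, buffer PBS pH 7.4 with 0.01% Tween-20, all steps at room temperature.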
Six1-Eya2 inh: inhibitors of human Six1/Eya2 interaction; Q15475+O00167; AlphaScreen GST-Six1/His-Eya2 binding, biochemical; active compounds read low; activity change, % (concentration not given with the values); 0.56% of 360,000 active; in the data active means activity change below about -65%; inconclusive means mostly about -30% to -63%; further: on the % scale 0 is the no-effect control and ±100 the full control effect
Target sequence (O00167 whole entry, looked up): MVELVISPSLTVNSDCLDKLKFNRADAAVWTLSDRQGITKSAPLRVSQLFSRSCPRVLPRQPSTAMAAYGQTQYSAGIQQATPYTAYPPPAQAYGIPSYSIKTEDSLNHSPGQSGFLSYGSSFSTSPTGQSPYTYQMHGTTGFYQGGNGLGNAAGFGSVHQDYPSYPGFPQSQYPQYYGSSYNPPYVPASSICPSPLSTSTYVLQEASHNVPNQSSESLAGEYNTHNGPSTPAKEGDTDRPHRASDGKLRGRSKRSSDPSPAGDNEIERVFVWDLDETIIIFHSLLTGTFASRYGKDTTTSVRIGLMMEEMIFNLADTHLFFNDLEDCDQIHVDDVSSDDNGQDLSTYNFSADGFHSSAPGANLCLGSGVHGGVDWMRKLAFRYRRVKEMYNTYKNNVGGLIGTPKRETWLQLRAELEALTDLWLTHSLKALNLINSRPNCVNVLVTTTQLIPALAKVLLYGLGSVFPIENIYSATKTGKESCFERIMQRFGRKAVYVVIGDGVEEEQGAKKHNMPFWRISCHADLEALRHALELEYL
Target sequence (Q15475 whole entry, looked up): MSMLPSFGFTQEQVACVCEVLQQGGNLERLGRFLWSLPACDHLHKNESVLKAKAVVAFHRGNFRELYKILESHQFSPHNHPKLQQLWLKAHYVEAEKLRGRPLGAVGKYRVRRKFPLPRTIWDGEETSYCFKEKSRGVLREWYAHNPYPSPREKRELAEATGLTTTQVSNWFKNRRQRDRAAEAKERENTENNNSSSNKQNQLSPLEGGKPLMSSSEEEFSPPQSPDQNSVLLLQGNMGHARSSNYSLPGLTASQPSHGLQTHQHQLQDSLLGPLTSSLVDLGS
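Six1/Eya2 binding was read as AlphaScreen signal after compounds were pinned into GST-Six1 plus His-tagged Eya2 (5X stock 250/500 nM) in pH 8.0 Tris/NaCl/TCEP buffer, beads added, then incubated 1 h, 37 C, dark.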
JMJD2A Tudor inh: blocks the human JMJD2A Tudor domain | O75164 | AlphaScreen JMJD2A-Tudor / H3K4me3 peptide binding | Potency, µM (highest dose often 114 µM), for the others: at the highest dose activity change, negative = inhibition, most hits filed as inhibitors | 4.4% of 390,000 active; further: potency means the concentration at half of the fitted maximal effect; on the % scale 0 is the no-effect control and ±100 the full control effect; nearly all actives have a fitted effect of over 50% in size
G9a inh: inhibitors of human histone lysine methyltransferase G9a; Q96KQ7; G9a H3K9 monomethylation, AlphaScreen, 2 h; Potency, µM (top dose mostly 102 µM), inactives show at the top dose activity, negative = inhibition, actives largely listed as inhibitors; 8.8% of 350,000 active; AID 504332; further: potency means the concentration at half of the fitted maximal effect; on the % scale 0 is the no-effect control and ±100 the full control effect; nearly all actives have a fitted effect of over 75% in size
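G9a (20 nM) was preincubated 15 min with compound, then reacted 2 h at room temperature with 500 nM biotin-H3K9 peptide and 20 µM SAM. Monomethyl-H3K9 detected by AlphaScreen using anti-H3K9me1 antibody.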
CtBP-E1A blk: inhibitors of CtBP/E1A interaction; AlphaScreen GST-E1A/His-CtBP binding, 1536-well; active compounds read low; activity change, % (test concentration not listed); 0.49% of 340,000 active; AID 651724; in the data active means activity change below about -65%; inconclusive means mostly about -30% to -63%; further: on the % scale 0 is the no-effect control and ±100 the full control effect
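Steps: dispense buffer (Tris pH 8.0, NaCl 300 mM, TCEP 1 mM, BSA, Tween 20); add 5X protein mix (GST-E1A, His-CtBP, 125 nM each); pin 23 nL compound; 2 h at 37 °C, dark; add 5X beads (50 ug/mL); 1 h; read.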
HP1b chromo inh: blocks HP1-beta chromodomain binding to methylated histone tails; P83916; AlphaScreen HP1-beta / biotin-H3K9me3 peptide binding; Potency, µM (doses to about 114 µM), without a hit: at the top dose activity change, negative = inhibition, hits mostly inhibitors; 0.56% of 390,000 active; further: potency means the concentration at half of the fitted maximal effect; nearly all actives have a fitted effect of over 70% in size
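Compound inhibition of the preformed complex between 50 nM HP1-beta and 50 nM biotinylated H3K9me3 peptide was read by AlphaScreen. Buffer was PBS pH 7.4 with 0.01% Tween-20. Incubations ran 30 min at room temperature, with 10 ug/mL donor/acceptor beads.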
* marks the source's active call; other numbers are inactive results; ? = inconclusive; . = not tested or not shown; ! = not active in a repeat; [ ] = remark or other dose. Unless noted, the call rests on the fitted dose curve; in most records, active means well fitted inhibition curve with a large enough effect; inconclusive means small, poorly fitted or top-dose-only effect; inactive means no such curve, though single readings can be large or run the other way.

SMILES | BAZ2B block | Six1-Eya2 inh | JMJD2A Tudor inh | G9a inh | CtBP-E1A blk | HP1b chromo inh
O=C(Nc1cccc(-c2nc3ncccc3o2)c1)c1ccc(-c2cccc(Cl)c2Cl)o1 | ? | . | -11% | ? | . | 17%
O=C(/C=C/c1ccco1)NC(=S)Nc1ccc(C(=O)O)cc1 | 32µM* | ? | 35µM* | 10µM* | -2 | 71µM*
Cc1ccc(NC(=O)CS(=O)CC(=O)NCCCN(C)c2ccccc2)cc1 (centres undefined) | 9% | 3 | -10% | 40µM* | -1 | 10%
CN(C)CC(=O)N1CCc2ccccc2C1 | 50µM* | 2 | 11µM* | ? | -2 | -33%
CC(=O)CC(=O)[C@@]1(O)CC[C@@H]2[C@@H]3C=C(C)C4=CC(=O)CC[C@@H]4[C@H]3CC[C@]21C | . | . | . | 11%[21.5 µM] | . | .
COc1cccc(=O)c2c(C)n(-c3cc(C)cc(C)c3)c(C)c12 | ? | -5 | ? | ? | -2 | -12%
Cc1nnc(NC(=O)CSc2ccc3nnc(-c4ccccn4)n3n2)s1 | . | -3 | 79µM* | -33% | . | 34%
Cc1ccc(CO/N=C\Cc2snc(Sc3ncc(C(F)(F)F)cc3Cl)c2C#N)cc1 | 35µM* | -2 | ? | 11µM* | -6 | ?
COc1cc(/C=C/C(=O)c2ccc3c(c2)OCO3)cc(Cl)c1O | ? | -3 | ? | 45µM* | -2 | ?
Cc1nc2ccccc2n1CC(=O)c1ccc(O)c(O)c1 | ? | ? | ? | -14%[2.33 µM] | -13 | 22%
COc1ccc2oc3c(ccc[n+]3C)c(=O)c2c1 | . | 3 | . | . | 7 | .
O=C(CC1OC(=O)c2ccccc21)Nc1cc(S(=O)(=O)N2CCOCC2)ccc1OCC(F)(F)F (centres undefined) | -1% | 5 | -10% | 13µM* | -3 | 18%
COc1ccc(NC(=S)NC(=O)C2CCC2)cc1 | -2% | 0 | -33% | . | 8 | 65%
COc1ccc2sc(SCCCS(=O)(=O)O)[n+](CCCS(=O)(=O)[O-])c2c1 | 56µM* | -6 | 16µM* | ? | -13 | 27%
O=[N+]([O-])c1ccc(OCC(O)CN(CCO)CCO)cc1 (centres undefined) | -7% | 10 | -10% | -18%[59 µM] | 6 | 24%
COc1cccc(-n2cnc3sc(C)cc3c2=O)c1 | -11% | 7 | -21% | 1% | 7 | 5%
COc1ccc(-n2c(=O)cnc3cnc(N(C)C)nc32)cc1 | . | . | . | -2%[0.501 µM] | . | .
COc1ccc(C(=O)/C=C/c2cc(OC)c(O)c(OC)c2)c(F)c1 | ? | 3 | -24% | 8.9µM* | 18 | -11%
CC(=O)OCC1OC(n2ccc3ccccc32)C(OC(C)=O)C(OC(C)=O)C1OC(C)=O (centres undefined) | 5% | 2 | -15%[11.4 µM] | ? | -3 | -13%
COc1cccc(CNCC(=O)Nc2ccc(N3CCOCC3)cc2)c1 | 50µM* | 7 | 25µM* | 3.5µM* | 5 | ?
Cc1cc(C)cc(OC(=O)c2snnc2C)c1 | 36% | . | 62% | -46%[59 µM] | . | 79%
O=C(O)C1CC(=O)N(c2ccc(F)cc2)C1 (centres undefined) | -1% | -1 | 50µM* | -10%[12.7 µM] | 4 | ?
CCOC(=O)N1CCC(NCCNC(=O)c2ccccc2)CC1 | 45µM*! | 6 | 2.2µM*! | 9%[0.501 µM] | 3 | 66%
CN(C)CCCN(C(=O)COc1ccccc1)c1nc2ccc(Cl)cc2s1 | . | -4 | -22% | ? | -4 | 4%
CC1(C)CC(=O)c2c(oc3c(Cl)cc(NS(=O)(=O)c4ccc(Br)cc4)cc23)C1 | -1% | . | -16% | 11%[59 µM] | . | 1%
SMILES | BAZ2B block | Six1-Eya2 inh | JMJD2A Tudor inh | G9a inh | CtBP-E1A blk | HP1b chromo inh
CCn1c(/C=C/c2ccc(O)c(O)c2)nc2ccccc2c1=O | 71µM* | -30 | 56µM* | . | . | ?
Cc1noc(NS(=O)(=O)c2ccc(NC(=O)CSc3nc4ccccc4s3)cc2)c1C | -15% | -10 | ? | 8.9µM* | -22 | -31%
COC(=O)C1=C(C)NC(C)=C(C(=O)OC)C1C(=O)OCC(=O)NC1CCCCC1C (centres undefined) | . | 2 | . | . | -2 | .
CCOC(=O)C1CCCCN1Cc1cccc(OC)c1OC (centres undefined) | ? | 4 | 5.6µM* | 11µM* | 5 | ?
O=C(CN1C(=O)/C(=C/c2ccccc2)SC1=S)NNC(=O)c1ccccc1O | 79µM* | -2 | -17% | -4% | 3 | 35%
CCOc1ccc(S(=O)(=O)Nc2cc3c(C(=O)OCc4ccccc4)c(C)oc3c3ccccc23)cc1 | -3% | . | -11% | ? | . | 9%
CC(C)C[C@H](NC(=O)C1CCN(S(=O)(=O)c2ccccc2)CC1)C(=O)NCc1ccccn1 | -9% | 4 | -7% | 30% | 8 | 68%
NS(=O)(=O)c1ccc(NC(=O)N2c3ccccc3Sc3ccccc32)cc1 | 50µM* | -4 | -25% | . | 12 | 13%
Cc1cc(C)cc(NC(=O)c2ccc3c(O)c(S(=O)(=O)c4ccccc4)c(=O)[nH]c3c2)c1 | -25% | . | -31% | -35%[59 µM] | . | -5%
COc1ccc(N(C(=O)c2ccccc2)S(=O)(=O)c2ccc3c(c2)n(C)c(=O)n3C)cc1 | -36% | . | -26% | 0%[59 µM] | . | 7%
S=c1[nH]nc(-c2cccnc2)n1/N=C/C=C/c1ccccc1 | -33% | 5 | 7.1µM* | 1.8µM* | . | -19%
Cc1ccc(C(=O)N/C(=C/c2ccco2)C(=O)NCc2ccco2)cc1 | -16% | 13 | -23% | 45µM* | 1 | 3%
CCCCCCn1c(SCCCC)nc2c1c(=O)[nH]c(=O)n2C | -5% | -3 | -7% | ? | -5 | 26%
Cc1cc2c(s1)c1cnn(Cc3ccc(Cl)c(Cl)c3)c(=O)c1n2C | . | . | -30% | . | . | .
Nc1nc(NC(=O)/C=C\C(=O)O)nn1-c1ccccc1 | 22µM* | -2 | -17%[11.4 µM] | 4% | . | 43%
O=C(O)COCc1nc2ccccc2[nH]1 | -20% | 6 | -27% | 79µM* | 4 | 20%
O=c1cc(-c2ccccc2Cl)oc2c(NS(=O)(=O)c3cc(Cl)cc(Cl)c3O)ccc(O)c12 | 50µM* | -10 | 56µM* | 50µM* | -1 | -32%
Cc1ccccc1N1C(=O)CC(N(O)c2ccccc2)C1=O (centres undefined) | -2% | 8 | -7% | ? | -2 | 34%
Oc1nc(-c2ccc(Br)cc2)n2ccncc12 | -9% | -5 | -23% | . | -9 | 12%
CCc1ccccc1NC(=O)c1cn(C)c(=O)c2ccccc12 | 7% | . | -5% | 10%[59 µM] | . | 38%
Cc1cccc(C)c1NC(=O)C(c1ccccc1)N1CCN(c2ccc(F)cc2)CC1 (centres undefined) | . | 0 | . | . | 5 | .
O=C(c1cccc(F)c1)N1CCN(C2CCCCC2)CC1 | 50µM* | 4 | 22µM* | 22µM* | 9 | ?
